A short description of test [1]: Cellular Toxicity (caspase-3) HepG2 (AID 654).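 Also: cells exposed to compound for 16 hours before reading; 0% = DMSO alone and 100% = caspase signal from 100 µM tamoxifen.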 The method, boiled down: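 Caspase 3/7 activation is measured as a luminescence increase (aminoluciferin substrate) after 16 h compound exposure of human hepatocarcinoma HepG2 cells. AC50 values are Hill fits, scaled between DMSO baseline and 100 uM tamoxifen stimulation.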
Test [2] can be described thus: Cellular Toxicity (caspase-3) Jurkat (AID 655).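 Also: cells exposed to compound for 16 h at 37 °C before reading.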 The essentials: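 Jurkat cells (5000/well) in complete medium were treated with compounds for 16 hr at 37 °C, then Caspase-Glo 3/7 luminescence was read after 20 min at room temperature. Data normalized to DMSO (basal) and 100 uM tamoxifen (100%); AC50 from Hill fit.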
The nature of test [3]: Cellular Toxicity (caspase-3) HUV-EC-C (AID 656). The method, boiled down:
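HUV-EC-C endothelial cells, 1000/well, were pre-incubated 5 hr at 37°C, then exposed to compounds for 16 hr at 37°C. Caspase-Glo 3/7 luminescence was read after 20 min at room temperature. AC50 came from Hill fits, normalized to DMSO and 100 uM tamoxifen.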

A short description of test [4]: Cellular Toxicity (caspase-3) SHSY5Y (AID 657). Also: potency is read from the fitted curve at half-maximal effect. The method, boiled down:
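SH-SY5Y human neuroblastoma cells (1500/well) were treated with compounds for 16 h at 37 °C, then Caspase-Glo 3/7 luminescence was read after 1 h at room temperature. Data normalized to DMSO and 10 uM staurosporine; AC50 from Hill fits.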

The nature of test [5]: Cellular Toxicity (caspase-3) BJ (AID 658).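 Also: 0% = DMSO basal and 100% = 10 µM staurosporine.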 Conditions: Potency: caspase-3 activation. The essentials:
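Caspase-Glo 3/7 luminescence, read 1 hr after reagent at room temperature, in normal BJ fibroblasts exposed 16 hours at 37 °C. AC50 values from Hill-equation concentration-response, scaled between DMSO basal and 10 uM staurosporine as 100%.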

Test [6] in a line: Cellular Toxicity (caspase-3) MRC-5 (AID 659).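 Also: 0% = DMSO basal and 100% = 10 µM staurosporine.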 The essentials:
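Luminescent Caspase-Glo 3/7 read-out (1 h, room temperature) after a 16 h, 37 °C compound exposure of MRC-5 lung fibroblasts at 1500 cells/well. Concentration-response AC50 from Hill equation; 0% DMSO, 100% 10 uM staurosporine.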

Test [7] is described as follows: Cellular Toxicity (caspase-3) Mesangial (AID 660).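 Also: combined caspase 3 and 7 activity read by Caspase-Glo luminescence; cells exposed to compound for 16 h before the caspase read.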 The essentials:
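Caspase 3/7 activation measured by Caspase-Glo 3/7 luminescence (20 min, room temperature) following 16 h exposure of mesangial cells (1000/well); AC50 from Hill-equation fit, normalized to DMSO and 100 uM tamoxifen.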

Test [8] in a line: Cellular Toxicity (caspase-3) SK-N-SH (AID 661). Also: potency is read from the fitted curve at half-maximal effect.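 As to caspase-3 activation: 0% = DMSO basal and 100% = 10 µM staurosporine.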 Conditions: SK-N-SH caspase-3 activation, qHTS; caspase-3 activation: at 91.7 µM (top of the series), DMSO as zero, staurosporine as full. The essentials: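 Caspase 3/7 activation was read by luminogenic substrate cleavage after 16 hour treatment of SK-N-SH cells. Signal was scaled between DMSO and 10 uM staurosporine, and concentration-response data were fitted with the Hill equation for AC50.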
Background: Quantitative high-throughput screening tests each substance at several concentrations.

Test [9] in a line: Cellular Toxicity (caspase-3) Hek293 (AID 664).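 Also: cells exposed to compound for 16 h at 37 °C before readout.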 Conditions: HEK293 caspase-3 activation, DMSO = 0%, 100 µM tamoxifen = 100%; at 92.2 µM (top of the series). The method, boiled down: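 Concentration-response qHTS: caspase 3/7 activation measured by luminescent aminoluciferin substrate cleavage after 16 h compound exposure of Hek 293 cells. AC50 from Hill equation, with DMSO as basal and 100 uM tamoxifen as 100%.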

Test [10] in a line: Cellular Toxicity (caspase-3) N2a (AID 665).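 Also: compound exposure lasted 16 h at 37 °C before readout.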 The essentials: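 Caspase-3/7 activation measured as luminescence from Caspase-Glo reagent (1 h, room temperature) after 16 h compound exposure of mouse N2a cells. AC50 values from Hill-equation concentration-response, scaled between DMSO and 10 uM staurosporine.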
Test [11] can be described thus: Cellular Toxicity (caspase-3) NIH 3T3 (AID 666). The essentials:
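Caspase-Glo 3/7 luminescence reported caspase activation in 1000 NIH 3T3 cells/well after 16 h compound exposure at 37 C. DMSO set basal and 100 uM tamoxifen set 100% stimulation; concentration-response modeled with the Hill equation for AC50.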

Test [12] can be described thus: Cellular Toxicity (caspase-3) Renal Proximal Tubule (AID 667).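 Also: cells exposed to compound for 16 hours at 37 °C before detection; 0% = DMSO basal and 100% = 10 µM staurosporine.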 The method, boiled down: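 Primary rat proximal tubule cells, 1000/well, 5 h plating at 37 °C, then compound 16 h at 37 °C. Caspase-Glo 3/7 reagent, 1 h RT, luminescence. Normalized to DMSO (basal) and 10 uM staurosporine (100%); Hill-fit AC50.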
Test [13] is described as follows: Cellular Toxicity (caspase-3) H-4-II-E (AID 663).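 Also: cells exposed to compound for 16 hr before readout.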 The essentials:
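Caspase 3/7 activation measured by luminescent aminoluciferin substrate cleavage after 16 hr compound treatment of H-4-II-E cells in complete medium. Increase normalized between DMSO (basal) and 100 uM tamoxifen (100%); Hill-equation AC50 from concentration-response.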

In test [14] the target is Cytochrome P450 3A4 (Homo sapiens) (UniProt P08684). Kind of test: qHTS Assay for Inhibitors and Substrates of Cytochrome P450 3A4 (AID 884). Also: % is scaled to controls: 0 for no effect and ±100 for the full control effect; nearly all actives have a fitted effect of over 50% in size. The essentials: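 Luminescent readout of luciferin produced by CYP3A4 (20 nM) dealkylation of Luciferin-PPXE, 25 uM (its KM). NADPH-driven reaction ran 60 min at RT after 10 min compound preincubation; data scaled to 57 uM ketoconazole as 100% inhibition.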

The nature of test [15]: Confirmation and Secondary Assay for Modulators of Hemoglobin Beta Chain Splicing at IVS2 654 locus (AID 910).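 Also: HeLa cells stably carrying EGFP split by mutant beta-globin IVS2-654 intron; per-well total GFP intensity by laser scanning cytometry after 2-day treatment; % of control where 0% means no effect.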 The method, boiled down:
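Readout: per-well total peak green fluorescence (488 nm ex, 500–520 nm em) from objects 5–250 µm, reflecting correct splicing of an EGFP-654 reporter. Compounds were applied for 2 days at 37 °C to overnight-plated HeLa EGFP-654 cells; controls were DMSO and 500 nM IVS2-654 PNA.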

The values that follow come from PubChem BioAssay (NCATS).

A number with no mark means an inactive call. Inconclusive results are not listed. Activity calls are given as the source filed them. Calls follow the shape of the dose curve; as a rule, active = well fitted curve in the direction sought with a large enough effect; inconclusive = small, poorly fitted or top-dose-only effect, or another doubt; inactive = no such curve, though single readings can be large; an effect the other way counts as inactive or inconclusive.

Cytochrome P450 3A4 (Homo sapiens), sequence (P08684 whole entry, looked up): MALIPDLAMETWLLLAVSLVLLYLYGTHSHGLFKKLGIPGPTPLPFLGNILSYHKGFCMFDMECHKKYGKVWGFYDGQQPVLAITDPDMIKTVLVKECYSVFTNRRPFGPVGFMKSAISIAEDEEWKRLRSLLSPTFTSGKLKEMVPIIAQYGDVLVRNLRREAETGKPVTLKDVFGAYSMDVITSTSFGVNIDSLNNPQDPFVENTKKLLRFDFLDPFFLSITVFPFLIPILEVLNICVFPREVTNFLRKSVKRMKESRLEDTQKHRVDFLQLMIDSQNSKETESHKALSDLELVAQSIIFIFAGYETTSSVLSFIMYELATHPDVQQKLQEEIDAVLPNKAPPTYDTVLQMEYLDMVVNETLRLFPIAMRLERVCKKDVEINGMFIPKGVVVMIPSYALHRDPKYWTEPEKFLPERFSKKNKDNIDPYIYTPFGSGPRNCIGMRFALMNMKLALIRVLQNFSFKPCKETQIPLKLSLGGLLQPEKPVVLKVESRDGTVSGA

For the compound `CC1=CCC2CC1C2(C)C` (configuration not stated), the call in test [1], in [3], in [6], in test [7], in test [10] and in test [11] was inactive. For the same compound, the compound was called inactive in [12]. In addition, the Potency entry in test [2], in [4], in test [5] and in test [8] was “inactive” throughout. Further, in test [9], the caspase-3 activation was 0.916%.
As for `O=c1n(CC2CO2)c(=O)n(CC2CO2)c(=O)n1CC1CO1` (configuration not stated), the compound was classed as inactive in test [1], in test [3], in [6], in test [7], in test [13] and in [10]. For the same compound, the result in test [11] and in test [12] was inactive. The Potency is 12.6 µM (active) in test [4] and 15.8 µM (active) in test [8]. Also, the Potency result in test [5] and in [14] was “inactive” in each case. Moreover, the caspase-3 activation in test [9] was 3.19%.
Turning to `O=C(CCCCCCCCCCCCC1CCCC1)Nc1ccc(S(=O)(=O)c2ccc(NC(=O)CCCCCCCCCCCCC3CCCC3)cc2)cc1`, the Potency result in test [15] is “inactive”.
Turning to `Oc1ccc(/C=C/c2cc(O)cc(O)c2)cc1`, the compound was called inactive in [1], in test [3], in test [6], in [7], in test [10] and in test [11]. Further, the result in [12] was inactive. Also, the Potency result in [2], in test [4], in [5] and in test [8] was “inactive” throughout. For the same compound, the caspase-3 activation in [9] was -7.92%.
Regarding `CCCc1nc(C(C)(C)O)c(C(=O)OCc2oc(=O)oc2C)n1Cc1ccc(-c2ccccc2-c2nn[nH]n2)cc1`, in test [15], the Potency result is “inactive”.
As for `[O-][N+](=Nc1ccccc1)c1ccccc1`, the compound was called inactive in test [1], in test [3], in test [6], in [7], in [13] and in [10]. Also, the compound was classed as inactive in test [11] and in [12]. Also, the Potency entry in [2], in test [4], in test [5], in test [8] and in test [14] was “inactive” throughout. In [9], the caspase-3 activation was 0.871%.
On to `CC/C=C\C/C=C\C/C=C\CCCCCCCC(=O)O`, for which the compound was classed as inactive in test [1], in test [3], in [6], in test [7], in [13] and in test [10]. Besides, the call in test [11] and in test [12] was inactive. The Potency result in [2], in [4], in [5] and in test [8] was “inactive” throughout. The caspase-3 activation in test [9] was 0.606%.
In the case of `O=C(O)[C@H]1C(=CCO)O[C@H]2CC(=O)N12`, the Potency result in test [15] is “inactive”.
Turning to `C=CC(C)(O)CC/C=C(\C)CCC=C(C)C` (configuration not stated), the Potency entry in [15] is “inactive”.
Still for that read-out and setting: under `NCC(O)CC(=O)O` (configuration not stated) stands “inactive”.
On to `Cc1ccc(S(=O)(=O)O)cc1C`, for which the compound was classed as inactive in test [1], in test [3], in test [6], in test [7], in [13] and in [10]. For the same compound, the result in test [11] and in [12] was inactive. The Potency entry in test [2], in test [4], in test [5] and in [8] was “inactive” each time. Besides, the caspase-3 activation in test [9] was 0.165%.
